Test results from the supplement of paper PMC10849652.
About 8,800 targets were measured; listed, in parts, are those with a hit and a random draw of the rest. About 0.5% of all pairs of compound and target were hits. Unmarked numbers belong to inactive results.

What was measured:
Test in all cases: log2 fold change, soluble protein after heating vs DMSO (PISA); higher = thermal stabilisation; K562 lysate, 10 uM; active = over 0.2 and 3.5 SD of the protein, either way, in both replicates (recomputed)
[1] = compound: C1=CC=C(C=C1)[C@H](COC2=CC3=C(C=C2)NC(=O)N3)NC(=O)C4=CC=CN(C4=O)CC5=CC(=C(C=C5)F)F
Procedure, shortened: (§1)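 Thermal stability, expressed as log-two fold change relative to solvent controls, is given from duplicates. Crude K562 extract in PBS pH 7.4 with 1 mM MgCl2, at 1 mg/mL protein, was treated with 10 μM compound for 30 min and heated in aliquots for 3 min across 48°C-58°C. After pooling, adjustment to 0.5% NP-40 at 4°C and centrifugation at 21,000xg for 90 min, supernatant protein was measured by TMTpro 16plex LC-MS/MS with channel sums equalised.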

[2] = compound: CC1=C(SC2=C1C(=N[C@H](C3=NN=C(N32)C)CC(=O)N)C4=CC=C(C=C4)Cl)C
Procedure, shortened: as §1

[3] = compound: CC1=C2C(=CC=C1)N=C(N(C2=O)C3=CC=CC=C3C)CN4C=NC5=C(N=CN=C54)N
Procedure, shortened: as §1

[4] = compound: Cc1sc2c(c1C)C(c1ccc(Cl)cc1)=N[C@@H](CC(=O)OC(C)(C)C)c1nnc(C)n1-2
Procedure, shortened: as §1

[5] = compound: c1ccc([C@@H]2C[C@H]2NC2CCNCC2)cc1
Procedure, shortened: as §1

Sequence of UniProt Q9BWF3 (Q9BWF3 whole entry, looked up): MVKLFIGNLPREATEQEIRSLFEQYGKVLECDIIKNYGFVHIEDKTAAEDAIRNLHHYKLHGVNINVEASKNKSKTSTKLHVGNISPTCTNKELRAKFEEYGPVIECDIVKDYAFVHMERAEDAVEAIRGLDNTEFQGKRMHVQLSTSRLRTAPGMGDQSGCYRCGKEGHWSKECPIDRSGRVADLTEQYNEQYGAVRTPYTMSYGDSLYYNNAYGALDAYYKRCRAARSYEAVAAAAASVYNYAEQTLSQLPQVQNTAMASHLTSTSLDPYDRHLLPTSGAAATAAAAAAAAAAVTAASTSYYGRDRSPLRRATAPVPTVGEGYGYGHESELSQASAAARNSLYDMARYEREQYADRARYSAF
Sequence of UniProt Q99496 (Q99496 whole entry, looked up): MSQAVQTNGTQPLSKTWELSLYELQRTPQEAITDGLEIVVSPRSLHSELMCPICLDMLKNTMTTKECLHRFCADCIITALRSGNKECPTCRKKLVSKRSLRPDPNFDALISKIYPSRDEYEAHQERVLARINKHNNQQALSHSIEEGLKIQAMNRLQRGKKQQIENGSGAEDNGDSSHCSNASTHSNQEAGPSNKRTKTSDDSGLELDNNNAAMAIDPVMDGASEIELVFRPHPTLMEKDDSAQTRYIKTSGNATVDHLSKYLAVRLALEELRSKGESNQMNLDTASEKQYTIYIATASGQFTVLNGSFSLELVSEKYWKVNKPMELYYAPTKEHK
Sequence of UniProt Q96DM3 (Q96DM3 whole entry, looked up): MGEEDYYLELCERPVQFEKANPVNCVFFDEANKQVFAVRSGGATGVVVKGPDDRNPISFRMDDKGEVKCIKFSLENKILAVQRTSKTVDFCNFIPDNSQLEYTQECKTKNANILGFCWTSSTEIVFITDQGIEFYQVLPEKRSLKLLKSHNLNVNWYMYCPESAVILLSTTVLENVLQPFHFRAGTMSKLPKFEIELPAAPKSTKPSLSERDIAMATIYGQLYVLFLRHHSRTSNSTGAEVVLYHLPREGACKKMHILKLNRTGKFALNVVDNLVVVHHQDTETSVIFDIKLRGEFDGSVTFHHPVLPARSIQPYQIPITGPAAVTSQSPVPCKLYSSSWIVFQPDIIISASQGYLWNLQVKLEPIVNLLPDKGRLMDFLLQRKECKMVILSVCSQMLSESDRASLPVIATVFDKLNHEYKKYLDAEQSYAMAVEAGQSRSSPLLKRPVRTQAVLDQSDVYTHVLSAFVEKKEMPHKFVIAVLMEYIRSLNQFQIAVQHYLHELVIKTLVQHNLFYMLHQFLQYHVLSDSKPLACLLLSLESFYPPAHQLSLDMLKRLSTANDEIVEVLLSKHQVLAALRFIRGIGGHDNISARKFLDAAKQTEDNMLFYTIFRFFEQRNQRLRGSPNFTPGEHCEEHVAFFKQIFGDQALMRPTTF
Sequence of UniProt Q86U06 (Q86U06 whole entry, looked up): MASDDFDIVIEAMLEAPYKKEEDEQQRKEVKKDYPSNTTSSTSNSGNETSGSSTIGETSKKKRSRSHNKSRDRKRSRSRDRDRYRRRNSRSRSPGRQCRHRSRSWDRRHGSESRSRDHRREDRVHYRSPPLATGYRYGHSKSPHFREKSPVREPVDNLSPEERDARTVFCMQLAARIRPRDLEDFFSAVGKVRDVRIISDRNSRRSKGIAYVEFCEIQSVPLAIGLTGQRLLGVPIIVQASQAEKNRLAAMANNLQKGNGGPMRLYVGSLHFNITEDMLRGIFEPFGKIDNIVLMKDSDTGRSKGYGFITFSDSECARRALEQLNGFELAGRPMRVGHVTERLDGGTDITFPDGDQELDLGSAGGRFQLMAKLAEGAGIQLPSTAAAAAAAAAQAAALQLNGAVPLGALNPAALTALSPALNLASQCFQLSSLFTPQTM
Sequence of UniProt Q8TC12 (Q8TC12 whole entry, looked up): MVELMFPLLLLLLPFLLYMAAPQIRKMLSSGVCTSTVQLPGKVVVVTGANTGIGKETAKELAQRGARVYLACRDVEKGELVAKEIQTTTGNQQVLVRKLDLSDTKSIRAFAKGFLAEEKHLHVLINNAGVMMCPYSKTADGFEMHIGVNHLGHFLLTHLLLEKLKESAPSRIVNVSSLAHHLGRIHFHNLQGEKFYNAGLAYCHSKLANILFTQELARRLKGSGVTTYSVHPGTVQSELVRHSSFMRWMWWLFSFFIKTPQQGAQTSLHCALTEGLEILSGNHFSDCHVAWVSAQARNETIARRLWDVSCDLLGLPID
Sequence of UniProt Q8NC44 (Q8NC44 whole entry, looked up): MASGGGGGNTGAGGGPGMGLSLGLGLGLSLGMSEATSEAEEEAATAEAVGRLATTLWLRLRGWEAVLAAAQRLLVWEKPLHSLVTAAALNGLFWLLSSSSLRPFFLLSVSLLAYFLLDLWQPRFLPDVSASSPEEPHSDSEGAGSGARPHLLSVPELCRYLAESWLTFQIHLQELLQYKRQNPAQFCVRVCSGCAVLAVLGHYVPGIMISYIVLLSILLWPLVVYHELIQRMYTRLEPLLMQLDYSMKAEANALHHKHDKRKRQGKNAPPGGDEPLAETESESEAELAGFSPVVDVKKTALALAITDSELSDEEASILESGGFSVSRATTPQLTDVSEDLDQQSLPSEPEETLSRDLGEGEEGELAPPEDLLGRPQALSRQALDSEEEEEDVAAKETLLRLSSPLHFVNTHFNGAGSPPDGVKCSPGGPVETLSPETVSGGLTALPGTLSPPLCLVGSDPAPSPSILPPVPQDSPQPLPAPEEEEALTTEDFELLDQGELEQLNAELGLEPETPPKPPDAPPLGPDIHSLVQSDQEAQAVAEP
Sequence of UniProt Q9UPW6 (Q9UPW6 whole entry, looked up): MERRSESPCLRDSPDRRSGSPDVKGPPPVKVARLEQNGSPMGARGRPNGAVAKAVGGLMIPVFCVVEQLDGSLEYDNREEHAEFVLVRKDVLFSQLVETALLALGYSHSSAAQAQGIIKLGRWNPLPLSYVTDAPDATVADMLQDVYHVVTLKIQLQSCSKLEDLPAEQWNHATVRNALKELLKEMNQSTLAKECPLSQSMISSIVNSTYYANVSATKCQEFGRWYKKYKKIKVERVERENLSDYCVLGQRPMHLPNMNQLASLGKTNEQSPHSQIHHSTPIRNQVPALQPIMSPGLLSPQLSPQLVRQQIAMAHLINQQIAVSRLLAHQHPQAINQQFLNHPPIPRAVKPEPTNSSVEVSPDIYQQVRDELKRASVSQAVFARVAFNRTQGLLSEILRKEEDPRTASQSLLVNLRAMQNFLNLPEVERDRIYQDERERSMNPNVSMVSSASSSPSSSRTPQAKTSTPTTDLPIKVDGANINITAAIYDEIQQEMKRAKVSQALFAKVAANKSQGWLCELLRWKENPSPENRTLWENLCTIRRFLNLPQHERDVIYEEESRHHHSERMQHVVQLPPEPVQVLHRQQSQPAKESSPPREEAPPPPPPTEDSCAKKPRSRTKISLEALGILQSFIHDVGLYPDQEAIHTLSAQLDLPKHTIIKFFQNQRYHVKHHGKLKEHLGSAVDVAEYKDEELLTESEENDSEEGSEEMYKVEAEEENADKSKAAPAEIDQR
Sequence of UniProt P61224 (P61224 whole entry, looked up): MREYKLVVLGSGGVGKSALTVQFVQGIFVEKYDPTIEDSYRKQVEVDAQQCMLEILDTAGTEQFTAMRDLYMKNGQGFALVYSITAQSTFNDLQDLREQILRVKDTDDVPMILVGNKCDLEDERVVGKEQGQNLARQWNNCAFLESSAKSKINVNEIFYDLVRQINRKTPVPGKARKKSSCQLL
Sequence of UniProt Q15287 (Q15287 whole entry, looked up): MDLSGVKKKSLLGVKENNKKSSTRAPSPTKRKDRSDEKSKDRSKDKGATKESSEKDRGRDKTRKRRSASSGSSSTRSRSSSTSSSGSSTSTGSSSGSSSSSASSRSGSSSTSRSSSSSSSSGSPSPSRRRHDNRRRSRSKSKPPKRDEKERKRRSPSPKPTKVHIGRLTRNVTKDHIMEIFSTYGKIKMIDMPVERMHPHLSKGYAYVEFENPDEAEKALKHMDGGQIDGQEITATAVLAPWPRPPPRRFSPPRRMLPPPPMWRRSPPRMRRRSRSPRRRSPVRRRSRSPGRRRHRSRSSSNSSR
Sequence of UniProt Q9BTD8 (Q9BTD8 whole entry, looked up): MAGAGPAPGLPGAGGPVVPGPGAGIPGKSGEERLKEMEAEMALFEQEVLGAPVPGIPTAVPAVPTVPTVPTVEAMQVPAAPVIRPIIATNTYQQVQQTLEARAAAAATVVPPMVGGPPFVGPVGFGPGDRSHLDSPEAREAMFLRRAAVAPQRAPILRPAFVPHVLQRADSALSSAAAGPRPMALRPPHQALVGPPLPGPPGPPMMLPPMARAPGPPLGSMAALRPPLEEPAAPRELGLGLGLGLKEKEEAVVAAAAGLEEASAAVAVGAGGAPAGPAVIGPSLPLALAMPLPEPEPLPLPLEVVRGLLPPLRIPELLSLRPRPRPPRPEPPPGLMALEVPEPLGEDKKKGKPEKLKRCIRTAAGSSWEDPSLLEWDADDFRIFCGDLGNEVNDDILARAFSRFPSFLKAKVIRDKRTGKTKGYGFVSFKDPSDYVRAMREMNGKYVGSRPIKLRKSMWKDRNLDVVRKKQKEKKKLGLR
Sequence of UniProt Q99442 (Q99442 whole entry, looked up): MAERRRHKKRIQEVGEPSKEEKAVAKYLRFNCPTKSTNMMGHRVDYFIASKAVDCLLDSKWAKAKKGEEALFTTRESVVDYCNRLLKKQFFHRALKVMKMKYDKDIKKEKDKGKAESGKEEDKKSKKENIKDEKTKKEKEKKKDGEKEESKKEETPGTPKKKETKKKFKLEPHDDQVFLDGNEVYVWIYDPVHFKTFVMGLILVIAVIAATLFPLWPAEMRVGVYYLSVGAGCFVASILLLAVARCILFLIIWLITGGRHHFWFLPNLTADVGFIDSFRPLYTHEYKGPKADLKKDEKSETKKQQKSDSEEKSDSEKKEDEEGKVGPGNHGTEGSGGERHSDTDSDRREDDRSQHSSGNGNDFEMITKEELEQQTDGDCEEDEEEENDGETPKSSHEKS
Sequence of UniProt P31949 (P31949 whole entry, looked up): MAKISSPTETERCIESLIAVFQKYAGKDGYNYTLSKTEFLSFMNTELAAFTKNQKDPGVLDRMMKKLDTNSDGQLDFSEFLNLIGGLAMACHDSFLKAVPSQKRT

Target	log2 fold change [1]	log2 fold change [2]	log2 fold change [3]	log2 fold change [4]	log2 fold change [5]
RAP1B (UniProt P61224)	0.006	-0.023	0.032	0.055	0.02
RPS29 (UniProt P62273)	0.047	-0.055	-0.071	0.328	0.398
SEC62 (UniProt Q99442)	0.059	-0.017	0.015	0.043	-0.023
RBM42 (UniProt Q9BTD8)	-0.014	-0.003	0.107	0.103	-0.006
RBM5 (UniProt P52756)	-0.074	0.08	0.062	0.146	0.103
RBM4 (UniProt Q9BWF3)	0	0.016	0.022	0.03	-0.007
RTN4IP1 (UniProt Q8WWV3)	0.028	-0.005	0.027	-0.119	0.076
RMC1 (UniProt Q96DM3)	-0.013	0.018	-0.052	0.05	0.007
RABL3 (UniProt Q5HYI8)	-0.044	-0.021	0.004	0.017	0.03
RPL36AL (UniProt Q969Q0)	0.074	-0.049	-0.03	0.274	0.015
RNF17 (UniProt Q9BXT8)	-0.241	1 (active)		0.129	0.451
SEC16A isoform 3 (UniProt O15027)				-0.006	
SEC24D isoform 2 (UniProt O94855)	-0.003	0.006	-0.016	0.033	0.009
RNF24 isoform 2 (UniProt Q9Y225)	-0.219	0.037			-0.115
RDH11 (UniProt Q8TC12)			0.064	0.069	-0.085
RNPS1 (UniProt Q15287)	0.014	-0.003	0.06	0.036	0.016
RNASEH1 (UniProt O60930)					0.11
SATB2 (UniProt Q9UPW6)			-0.019	0.021	-0.045
RMI2 (UniProt Q96E14)			-0.18	0.079	
S100A11 (UniProt P31949)	0.029	-0.075	-0.002	-0.029	-0.005
SCNM1 (UniProt Q9BWG6)				-0.332	0.014
RBM23 isoform 2 (UniProt Q86U06)	-0.118	-0.084	0.06	0.011	-0.002
RETREG2 (UniProt Q8NC44)	-0.095	0.016	0.084		0.004
SEMA4G isoform 2 (UniProt Q9NTN9)			0.105	0.021	0.066
RHOU (UniProt Q7L0Q8)			0.065	-0.1	-0.015
SERAC1 (UniProt Q96JX3)	-0.122	0.145		0.11	0.065
RNF2 (UniProt Q99496)			0.03	-0.091	0.343
QSER1, A0A3B3IRW6			0.047	-0.027	
RNPC3 (UniProt Q96LT9)				-0.029	-0.034
SCO1 (UniProt O75880)	-0.021	0.017	0	0.136	-0.027
